Source: PubChem BioAssay (several laboratories)
This is a sample that favours compounds with a hit; in the whole collection about 2.1% have one here.
HIF-2a inh = blocks HIF-2a reporter activity | 786-0 RCC cells HIF-2a reporter, luciferase luminescence, overnight | inhibition, % at 18.8 µM | 360,000 tested, 0.72% active | AID 624352;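 active = inhibition of the luminescence signal of 40% or more relative to plate controls, in a single-dose primary screen at 18.75 µM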
KKLEB tox = counter-screen for CF NF-kB inhibitors: cytotoxicity; KKLEB CF airway cells viability, ATPlite luminescence, overnight; active compounds read low; cells stimulated with P. aeruginosa culture filtrate; activity change (cytotoxicity), % at 5 µM; 360,000 tested, 0.36% active;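 active = corrected activity change at or below -50% at 5 µM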
CF NFkB inh = cystic fibrosis NF-kB activation inhibition. 360,000 tested, 0.86% active. KKLEB NF-kB-GFP reporter, PAF-induced, GFP fluorescence overnight. inhibition, % at 5 µM;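 active = at least 50% inhibition at 5 µM, scaled per plate between neutral and stimulator controls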;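 also: PAF is a Pseudomonas aeruginosa culture filtrate used as stimulus; plate controls were PAF-stimulated DMSO wells for no effect and unstimulated DMSO wells for full effect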
PAX8 inh HTS = PAX8 transcriptional activity inhibition; RMG-I TPO-luciferase reporter, SteadyGlo, 24 h; inhibition, % at 12.6 µM; 360,000 tested, 1.2% active; AID 652154;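 active = mean replicate inhibition at least 60% with every replicate also reaching 60%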;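 also: luciferase light reporting Pax8 driven TPO promoter activity; plate controls were median of neutral control wells for no effect and mitoxantrone controls for full effect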
EWS-Fli block = inhibitors of EWS/Fli oncoprotein transcriptional activity. A673 NR0B1-luciferase reporter, viability-normalised. inhibition, % at 12.6 µM. 350,000 tested, 0.67% active;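 active = mean inhibition of at least 50% after viability correction, with every replicate also passing that limit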;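 also: firefly luciferase signal divided by Alamar Blue viability fluorescence both relative to DMSO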
Mdm2 MdmX conf = Mdm2/MdmX (human) interaction inhibition, confirmed. 740 tested, 99% active. SaOS-2 split-luciferase Mdm2/MdmX complementation, luminescence. inhibition, % at 8 µM. shares compounds with HIF-2a inh;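 active = mean inhibition of the luminescence signal across two replicates at or above 26 percent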
HIF-2a conf = confirmation of HIF-2a inhibitors. 786-0 RCC cells, HIF-2a luciferase reporter luminescence, overnight. 1,800 tested, 56% active. shares compounds with HIF-2a inh. inhibition, % at 18.8 µM;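 active = mean inhibition across four replicates of at least 40 percent at the single tested concentration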
HIF-1a counter = HIF-1a inhibition counter-screen for HIF-2a hits | shares compounds with HIF-2a inh | MiaPaCa-2 HIF-1a luciferase reporter, desferoxamine, overnight | inhibition, % at 18.8 µM | 1,800 tested, 72% active | AID 651589;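 active = mean inhibition of the reporter signal across four replicates at the single tested dose of 50% or more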
The depositor's hits bear a star; ? = inconclusive; / = no result shown.

SMILES	HIF-2a inh	KKLEB tox	CF NFkB inh	PAX8 inh HTS	EWS-Fli block	HIF-2a conf	HIF-1a counter	others
O=C(c1ccccn1)N1C[C@H]2[C@@H](c3ccccc31)[C@H](CO)N2C(=O)c1ccccn1	/	/	/	0	6	/	/
O=C(CCN1C(=O)/C(=C\c2ccccc2Cl)SC1=S)Nc1cccnc1	-10	-20	3	-5	2	/	/
CCOC(=O)C1CCN(C(=O)CCc2c(C)nc3cc(-c4ccccc4)nn3c2C)CC1	69*	-5	20	-24	41	84*	45
COCC(=O)N1[C@H](CO)[C@@H](c2ccccc2)C12CN(C(=O)c1ccc(F)cc1)C2	/	/	/	/	3	/	/
O=C(NCc1cc(C(F)(F)F)ccc1Cl)c1cccc2c1C(=O)c1ccc(N3CCC(N4CCCCC4)CC3)cc1S2(=O)=O	92*	-14	-15	94*	48	-4	100*
CCOc1cc(C=C(C(=O)OC)C(=O)OC)ccc1OCc1ccc([N+](=O)[O-])cc1	92*	-2	31	/	/	98*	107*
O=C(C[C@H]1CC[C@@H](NC(=O)C2CC2)[C@H](CO)O1)NC1CCC1	/	/	/	-5	6	/	/
CO[C@@H]1CN(C)C(=O)c2cc(NC(C)=O)ccc2OC[C@@H](C)N(C(=O)CN2CCOCC2)C[C@H]1C	/	/	/	/	-2	/	/
C1=CC2=NC34CCCCC3CC3=C(CCCC3)N4C2=CC1=NC1CCCCC1 (stereo not given)	17	0	17	/	/	/	/	Mdm2 MdmX conf=52*
Clc1ccc2nnnc(-c3ccccc3)c2c1	83*	2	7	33	40	71*	103*
COc1cc(CNCCc2ccc(S(N)(=O)=O)cc2)ccc1OCc1ccc(Cl)cc1	75*	-24	20	/	1	-8	94*
CC(C)c1cn(CC[C@H]2CC[C@@H](NS(=O)(=O)c3ccccc3)[C@H](CO)O2)nn1	/	/	/	-10	-14	/	/
C[C@@H]1CN([C@@H](C)CO)C(=O)Cc2cc(NC(=O)Cc3cn(C)c4ccccc34)ccc2O[C@H]1CN(C)Cc1ccncc1	/	/	/	3	-5	/	/
C#CC(=O)N(c1ccc(OC)c(OC)c1)C(C(=O)NC1CCCC1)c1cccs1 (stereo not given)	87*	-100*	101*	/	45	100*	105*	Mdm2 MdmX conf=102*
CC[C@@H](C)[C@H](CNC)NC[C@@H](Cc1cccc2ccccc12)NCCc1cccc(C(F)(F)F)c1	15	-48	29	103*	45	/	/	Mdm2 MdmX conf=103*
O=[N+]([O-])c1ccc(CSCc2ccc([N+](=O)[O-])cc2)cc1	1	9	0	-23	6	/	/
Cc1cccc(NC2=C(NC(=O)c3ccccc3)C(=O)c3ccccc3C2=O)c1	2	2	7	25	/	/	/
COc1ccc(C(=O)/C=C/C(=O)N(CC(=O)NC2CCCCC2)Cc2ccccc2OC)c(O)c1	81*	-63*	87*	3	?	89*	105*
CCCCCCCCCCCCCCCC(O)C[N+](C)(C)CCO (stereo not given)	62*	-62*	54*	/	6	52*	92*
O=C(Cn1ncc(Cl)c(Cl)c1=O)N1CCc2ccccc21	94*	-88*	103*	66*	54*	98*	106*
COC(=O)Cc1ccc(NC(=O)c2ccc(C(C)(C)C)cc2)cc1	90*	-8	5	/	/	94*	40
CCC(C)n1ncn(-c2ccc(N3CCN(c4ccc(O)cc4)CC3)cc2)c1=O (stereo not given)	2	15	2	12	1	/	/
CCSCCc1nnc(NC(=O)Nc2cccc(C(F)(F)F)c2)s1	9	-56*	70*	106*	24	/	/	Mdm2 MdmX conf=98*
Cc1cccc(/C=C/C(=O)c2ccc([N+](=O)[O-])o2)c1	14	-35	90*	28	63*	/	/	Mdm2 MdmX conf=103*
COC(=O)c1cc(NCc2c(F)cccc2Cl)ccc1N1CCOCC1	21	-12	2	/	/	/	/
